For experiment [1], the target named is human Peroxisome Proliferator-activated Receptor delta (PPARd), PPARD (gene 5467) (UniProt Q03181). In words: ATG_PPARd_TRANS: Attagene TRANS-FACTORIAL HepG2 Assay for human Peroxisome Proliferator-activated Receptor delta (PPARd) (AID 2283002; active means hit-call score of the fitted dose curve at least 0.9, where 1 is the maximum). Put shortly: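 Measured quantity: GAL4-UAS reporter transcript induction in HepG2 after 24 h chemical dosing, with NR-Gal4 chimeras supplied by transient transfection. Detection by RT-PCR and capillary electrophoresis; upward fit against DMSO.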
human Peroxisome Proliferator-activated Receptor delta (PPARd), PPARD (gene 5467), sequence (Q03181 whole entry, looked up, the tested form may be a part): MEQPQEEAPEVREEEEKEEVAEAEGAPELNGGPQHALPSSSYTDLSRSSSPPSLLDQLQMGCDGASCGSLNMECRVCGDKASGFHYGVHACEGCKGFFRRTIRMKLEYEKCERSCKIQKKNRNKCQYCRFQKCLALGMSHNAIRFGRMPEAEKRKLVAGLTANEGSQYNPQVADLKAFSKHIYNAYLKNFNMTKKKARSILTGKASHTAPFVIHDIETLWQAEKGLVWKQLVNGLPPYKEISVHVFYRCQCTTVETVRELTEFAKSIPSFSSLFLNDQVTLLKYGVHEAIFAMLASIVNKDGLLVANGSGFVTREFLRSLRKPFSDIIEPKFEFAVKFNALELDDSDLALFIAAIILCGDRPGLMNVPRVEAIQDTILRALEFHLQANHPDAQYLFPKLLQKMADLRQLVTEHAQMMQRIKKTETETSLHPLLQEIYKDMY

Read-out in experiment [2]: Intercellular Adhesion Molecule 1 (ICAM1), ICAM1 (gene 3383)
The experiment can be described thus: BSK_3C_ICAM1: BioMAP Diversity Plus: 3C Assay for Intercellular Adhesion Molecule 1 (ICAM1) Biomarker Activity (AID 2283003). As to conditions: primary human endothelial cells (HUVEC); actives raise or lower the signal. Put shortly:
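ELISA readout of ICAM1 in human umbilical vein endothelial cells in the 3C system, taken 24 h post-dose. Gain or loss of signal versus DMSO was fitted in both directions, with SRB total-protein staining run in parallel.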

The target of experiment [3] is human Retinoic Acid Receptor beta (RARb), RARB (gene 5915) (UniProt P10826). The experiment can be described thus: ATG_RARb_TRANS: Attagene TRANS-FACTORIAL HepG2 Assay for human Retinoic Acid Receptor beta (AID 2283004; active means hit-call score of the fitted dose curve at least 0.9, where 1 is the maximum). Put shortly: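 HepG2 cells were transiently transfected with GAL4-UAS reporter units that report activity of exogenous chimeric NR-Gal4 proteins, then exposed to compound for 24 h. Reporter mRNA was quantified by RT-PCR with capillary electrophoresis fluorescence, as gain of signal over DMSO.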
human Retinoic Acid Receptor beta (RARb), RARB (gene 5915), sequence (P10826 whole entry, looked up, the tested form may be a part): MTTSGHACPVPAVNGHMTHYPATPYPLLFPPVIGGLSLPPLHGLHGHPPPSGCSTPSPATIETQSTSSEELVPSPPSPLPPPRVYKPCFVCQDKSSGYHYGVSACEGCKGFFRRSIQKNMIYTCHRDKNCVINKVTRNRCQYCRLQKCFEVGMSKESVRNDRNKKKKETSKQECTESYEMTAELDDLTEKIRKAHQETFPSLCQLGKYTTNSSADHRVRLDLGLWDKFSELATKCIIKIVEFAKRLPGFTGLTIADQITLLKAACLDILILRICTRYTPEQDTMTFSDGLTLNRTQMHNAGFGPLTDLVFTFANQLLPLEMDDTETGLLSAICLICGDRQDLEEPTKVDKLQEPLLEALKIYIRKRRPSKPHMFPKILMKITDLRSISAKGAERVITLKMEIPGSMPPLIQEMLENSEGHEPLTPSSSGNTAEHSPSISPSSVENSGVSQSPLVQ

The nature of experiment [4]: BSK_3C_Proliferation: Cell Proliferation Assessment in the BioMAP Diversity Plus: 3C Assay (AID 2283006).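 On AC50: potency may reflect either rise or fall in cell number versus DMSO.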 The settings on record: primary human endothelial cells (HUVEC). Put shortly:
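Proliferation as total protein: sulforhodamine B (0.1%) stain of TCA-fixed subconfluent human umbilical vein endothelial cells, absorbance 560 nm, 48 h after dosing. Activity fitted in both directions against DMSO baseline.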

The target in experiment [5] is Peroxisome proliferator-activated receptor gamma (Homo sapiens) (UniProt P37231). In words: ATG_PPARg_TRANS: Attagene TRANS-FACTORIAL HepG2 Assay for human Peroxisome Proliferator-activated Receptor-gamma (PPARg) (AID 2283007; active means hit-call score of the fitted dose curve at least 0.9, where 1 is the maximum). The essentials:
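After 24 h of chemical exposure, transfected HepG2 cells carrying PPARγ-Gal4 chimera reporter constructs are lysed for RNA. Reporter transcripts are measured by RT-PCR and capillary electrophoresis with fluorescent labelling, and gain of signal is fitted versus DMSO.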

The target in experiment [6] is Nuclear receptor subfamily 1 group I member 2 (Homo sapiens) (UniProt O75469). The experiment can be described thus: ATG_PXR_TRANS: Attagene TRANS-FACTORIAL HepG2 Assay for human Pregnane X Receptor (PXR) (AID 2283008; active means hit-call score of the fitted dose curve at least 0.9, where 1 is the maximum). Put shortly:
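HepG2 transfected (FuGene 6) with GAL4-UAS reporter units + PXR-Gal4 chimera; dosed 24 h. Total RNA → oligo(dT) RT → PCR → 6-FAM primer extension → HpaI cut → CE. Gain-of-signal vs DMSO.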

Read-out in experiment [7]: E-selectin (Homo sapiens) (UniProt P16581)
The experiment can be described thus: BSK_3C_Eselectin: BioMAP Diversity Plus: 3C Assay for Eselectin Biomarker Activity (AID 2283015).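 On outcome: cell surface E-selectin protein quantified by ELISA 24 h after dosing.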 As to conditions: primary human endothelial cells (HUVEC); actives raise or lower the signal. The essentials: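 Primary human umbilical vein endothelial cells (3C system), read 24 h after compound addition; E-selectin measured by ELISA. Bidirectional curve fitting against DMSO baseline; cytotoxicity by parallel SRB total-protein staining.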

Read-out in experiment [8]: Interleukin-1 alpha (IL1a), IL1A (gene 3552)
The experiment can be described thus: BSK_BE3C_IL1a: BioMAP Diversity Plus: BE3C Assay for Interleukin-1 alpha (IL1a) Biomarker Activity (AID 2283016). The settings on record: primary human bronchial epithelial cells; actives raise or lower the signal. The essentials: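 IL-1a measured by ELISA after 24 h treatment of human primary bronchial epithelial cells, with gain or loss of signal fitted versus DMSO. Parallel cultures stained with SRB gauge overt cytotoxicity.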

Read-out in experiment [9]: Monocyte Chemoattractant Protein-1 (MCP1), CCL2 (gene 6347)
The experiment can be described thus: BSK_3C_MCP1: BioMAP Diversity Plus: 3C Assay for Monocyte Chemoattractant Protein-1 (MCP1) Biomarker Activity (AID 2283017). As to conditions: primary human endothelial cells (HUVEC); actives raise or lower the signal. Put shortly:
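Human umbilical vein endothelial cells (3C system) exposed to chemicals for 24 h; MCP-1 quantified by ELISA against the DMSO baseline with bidirectional fitting, and parallel SRB staining used to assess cytotoxicity.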

Read-out in experiment [10]: Monocyte Chemoattractant Protein-1 (MCP1), CCL2 (gene 6347)
In words: BSK_4H_MCP1: BioMAP Diversity Plus: 4H Assay for Monocyte Chemoattractant Protein-1 (MCP1) Biomarker Activity (AID 2283018). As to conditions: primary human endothelial cells (HUVEC); actives raise or lower the signal. The essentials:
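ELISA of MCP-1 (CCL2) 24 h after chemical dosing of HUVEC in the BioMAP 4H system. Gain or loss versus DMSO fitted; parallel SRB staining (560 nm) tracked overt cytotoxicity.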

Read-out in experiment [11]: Human Leukocyte Antigen - DR isotype (HLADR), HLA-DRA (gene 3122)
In words: BSK_3C_HLADR: BioMAP Diversity Plus: 3C Assay for Human Leukocyte Antigen - DR isotype (HLADR) Biomarker Activity (AID 2283019).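 On outcome: ELISA of cell-surface HLA-DR on HUVEC 24 h after dosing.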 As to conditions: primary human endothelial cells (HUVEC); actives raise or lower the signal. Put shortly:
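HUVEC monoculture, HLA-DR measured by ELISA 24 h after chemical dosing. Fitted bidirectionally against DMSO baseline; parallel SRB staining assessed cytotoxicity, with 3C proliferation read by SRB at 48 h.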

Read-out in experiment [12]: Interleukin-8 (IL8), CXCL8 (gene 3576)
In words: BSK_3C_IL8: BioMAP Diversity Plus: 3C Assay for Interleukin-8 (IL8) Biomarker Activity (AID 2283020). The settings on record: primary human endothelial cells (HUVEC); actives raise or lower the signal. Put shortly:
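IL-8 was measured by ELISA in HUVEC cultures 24 h after chemical dosing, with gain or loss of signal fitted relative to DMSO. Parallel SRB total-protein staining tracked overt cytotoxicity.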

Read-out in experiment [13]: Monokine induced gamma interferon (MIG), CXCL9 (gene 4283)
In words: BSK_3C_MIG: BioMAP Diversity Plus: 3C Assay for Monokine induced gamma interferon (MIG) Biomarker Activity (AID 2283021).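 On AC50: MIG protein level measured by immunoassay in the treated endothelial cultures.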 The settings on record: primary human endothelial cells (HUVEC); actives raise or lower the signal. The essentials: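 ELISA measurement of MIG in human umbilical vein endothelial cells 24 h after treatment. Cytotoxicity tracked by SRB staining in parallel cultures; gain or loss of signal fitted relative to DMSO.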

Experiment [14] has as its target human Thyroid Receptor alpha (THRa1), THRA (gene 7067) (UniProt P10827). The experiment can be described thus: ATG_THRa1_TRANS: Attagene TRANS-FACTORIAL HepG2 Assay for human Thyroid Receptor alpha (THRa1) (AID 2283014; active means hit-call score of the fitted dose curve at least 0.9, where 1 is the maximum). The essentials:
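HepG2 cells transiently transfected with chimeric NR-Gal4 and GAL4-UAS reporter units, dosed 24 h. Reporter mRNA quantified by RT-PCR, fluorescent labeling, HpaI digestion and capillary electrophoresis; gain-of-signal fit versus DMSO.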

For experiment [15], the target named is Retinoic acid receptor RXR-alpha (Homo sapiens) (UniProt P19793). In words: ATG_RXRa_TRANS: Attagene TRANS-FACTORIAL HepG2 Assay for human Retinoid X Receptor alpha (RXRa) (AID 2283012; active means hit-call score of the fitted dose curve at least 0.9, where 1 is the maximum). Put shortly: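 TRANS format reporting activity of exogenous RXRa-Gal4 chimera in transiently transfected HepG2, 24 h exposure. Reporter transcripts quantified by RT-PCR with capillary electrophoresis, with gain of signal scored relative to DMSO.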
Retinoic acid receptor RXR-alpha (Homo sapiens), sequence (P19793 whole entry, looked up, the tested form may be a part): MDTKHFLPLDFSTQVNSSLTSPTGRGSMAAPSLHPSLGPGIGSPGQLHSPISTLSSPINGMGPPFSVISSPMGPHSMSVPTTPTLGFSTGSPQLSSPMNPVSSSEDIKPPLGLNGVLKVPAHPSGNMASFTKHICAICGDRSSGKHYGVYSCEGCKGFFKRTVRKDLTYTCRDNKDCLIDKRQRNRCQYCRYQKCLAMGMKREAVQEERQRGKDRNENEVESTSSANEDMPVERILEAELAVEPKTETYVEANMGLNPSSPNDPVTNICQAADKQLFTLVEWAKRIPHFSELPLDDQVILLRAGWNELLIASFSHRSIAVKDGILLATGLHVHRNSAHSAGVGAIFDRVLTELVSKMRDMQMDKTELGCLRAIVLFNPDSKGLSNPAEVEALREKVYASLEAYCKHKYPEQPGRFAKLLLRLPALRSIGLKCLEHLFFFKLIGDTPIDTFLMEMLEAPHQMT

Experiment [16] deals with human RAR-related Orphan Receptor gamma (RORg), RORC (gene 6097) (UniProt P51449). In words: ATG_RORg_TRANS: Attagene TRANS-FACTORIAL HepG2 Assay for human RAR-related Orphan Receptor gamma (RORg) (AID 2283011; active means hit-call score of the fitted dose curve at least 0.9, where 1 is the maximum). The essentials: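 HepG2 cells transiently transfected with GAL4-UAS reporter units and chimeric RORg-Gal4 construct; after 24 h chemical exposure, reporter mRNA measured by RT-PCR with fluorescent capillary electrophoresis, gain of signal fitted against DMSO.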
human RAR-related Orphan Receptor gamma (RORg), RORC (gene 6097), sequence (P51449 whole entry, looked up, the tested form may be a part): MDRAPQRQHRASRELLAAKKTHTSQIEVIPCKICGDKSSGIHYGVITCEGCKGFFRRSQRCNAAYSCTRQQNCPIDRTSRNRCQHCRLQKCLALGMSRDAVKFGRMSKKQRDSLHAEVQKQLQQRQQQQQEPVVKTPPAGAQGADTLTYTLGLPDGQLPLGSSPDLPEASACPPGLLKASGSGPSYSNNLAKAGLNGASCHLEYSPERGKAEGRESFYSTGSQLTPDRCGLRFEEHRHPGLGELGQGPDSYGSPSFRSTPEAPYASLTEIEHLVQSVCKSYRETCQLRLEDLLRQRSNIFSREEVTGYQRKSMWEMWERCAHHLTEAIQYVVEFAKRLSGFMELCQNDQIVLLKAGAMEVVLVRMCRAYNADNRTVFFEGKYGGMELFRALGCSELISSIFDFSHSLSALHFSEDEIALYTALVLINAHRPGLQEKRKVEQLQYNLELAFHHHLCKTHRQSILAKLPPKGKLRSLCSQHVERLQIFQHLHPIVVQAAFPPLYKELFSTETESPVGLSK

Inconclusive results are not listed. The source made the active and inactive calls. How the source made its calls, unless noted: active means hit-call score of the fitted dose curve at least 0.9, where 1 is the maximum; inactive means score below 0.9.

Nuclear receptor subfamily 1 group I member 2 (Homo sapiens), sequence (O75469 whole entry, looked up, the tested form may be a part): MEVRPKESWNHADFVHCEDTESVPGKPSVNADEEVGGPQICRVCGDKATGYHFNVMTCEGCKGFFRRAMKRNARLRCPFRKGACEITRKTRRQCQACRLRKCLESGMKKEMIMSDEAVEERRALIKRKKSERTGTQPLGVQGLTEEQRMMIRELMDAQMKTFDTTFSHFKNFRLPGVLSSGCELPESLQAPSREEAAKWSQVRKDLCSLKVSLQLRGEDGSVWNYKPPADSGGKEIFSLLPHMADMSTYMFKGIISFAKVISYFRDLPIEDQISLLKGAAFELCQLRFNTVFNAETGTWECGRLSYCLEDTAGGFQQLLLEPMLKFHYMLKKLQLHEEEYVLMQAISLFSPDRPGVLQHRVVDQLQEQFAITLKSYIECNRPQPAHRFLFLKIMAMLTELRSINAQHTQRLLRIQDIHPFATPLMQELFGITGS
E-selectin (Homo sapiens), sequence (P16581 whole entry, looked up): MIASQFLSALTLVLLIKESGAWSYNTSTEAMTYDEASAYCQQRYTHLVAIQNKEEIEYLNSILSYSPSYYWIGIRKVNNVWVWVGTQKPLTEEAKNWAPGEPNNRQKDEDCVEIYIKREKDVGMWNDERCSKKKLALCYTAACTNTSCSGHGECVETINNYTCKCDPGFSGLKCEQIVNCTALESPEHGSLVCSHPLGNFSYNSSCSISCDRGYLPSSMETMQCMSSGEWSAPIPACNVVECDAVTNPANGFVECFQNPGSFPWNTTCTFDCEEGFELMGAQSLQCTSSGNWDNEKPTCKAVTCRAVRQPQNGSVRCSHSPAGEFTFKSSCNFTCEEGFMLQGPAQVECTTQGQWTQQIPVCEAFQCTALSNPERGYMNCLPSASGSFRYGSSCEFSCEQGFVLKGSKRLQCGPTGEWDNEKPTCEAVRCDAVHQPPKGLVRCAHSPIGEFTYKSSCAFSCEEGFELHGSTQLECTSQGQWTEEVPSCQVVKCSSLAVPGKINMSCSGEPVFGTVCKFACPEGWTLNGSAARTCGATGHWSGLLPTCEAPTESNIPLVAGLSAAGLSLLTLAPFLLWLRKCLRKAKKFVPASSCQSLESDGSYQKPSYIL
Peroxisome proliferator-activated receptor gamma (Homo sapiens), sequence (P37231 whole entry, looked up, the tested form may be a part): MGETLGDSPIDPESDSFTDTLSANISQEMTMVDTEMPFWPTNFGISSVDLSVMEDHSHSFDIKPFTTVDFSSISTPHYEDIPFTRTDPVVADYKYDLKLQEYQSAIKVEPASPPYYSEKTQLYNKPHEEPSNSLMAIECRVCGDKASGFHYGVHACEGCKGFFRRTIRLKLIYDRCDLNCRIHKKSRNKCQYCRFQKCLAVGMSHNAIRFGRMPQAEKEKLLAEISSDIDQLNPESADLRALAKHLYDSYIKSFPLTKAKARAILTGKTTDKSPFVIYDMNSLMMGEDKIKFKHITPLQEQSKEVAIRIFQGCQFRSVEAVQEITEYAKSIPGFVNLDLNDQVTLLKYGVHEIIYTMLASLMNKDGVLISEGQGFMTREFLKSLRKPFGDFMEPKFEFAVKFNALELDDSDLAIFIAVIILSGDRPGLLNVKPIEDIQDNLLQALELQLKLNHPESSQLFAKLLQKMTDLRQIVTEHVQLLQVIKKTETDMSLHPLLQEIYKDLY
human Thyroid Receptor alpha (THRa1), THRA (gene 7067), sequence (P10827 whole entry, looked up, the tested form may be a part): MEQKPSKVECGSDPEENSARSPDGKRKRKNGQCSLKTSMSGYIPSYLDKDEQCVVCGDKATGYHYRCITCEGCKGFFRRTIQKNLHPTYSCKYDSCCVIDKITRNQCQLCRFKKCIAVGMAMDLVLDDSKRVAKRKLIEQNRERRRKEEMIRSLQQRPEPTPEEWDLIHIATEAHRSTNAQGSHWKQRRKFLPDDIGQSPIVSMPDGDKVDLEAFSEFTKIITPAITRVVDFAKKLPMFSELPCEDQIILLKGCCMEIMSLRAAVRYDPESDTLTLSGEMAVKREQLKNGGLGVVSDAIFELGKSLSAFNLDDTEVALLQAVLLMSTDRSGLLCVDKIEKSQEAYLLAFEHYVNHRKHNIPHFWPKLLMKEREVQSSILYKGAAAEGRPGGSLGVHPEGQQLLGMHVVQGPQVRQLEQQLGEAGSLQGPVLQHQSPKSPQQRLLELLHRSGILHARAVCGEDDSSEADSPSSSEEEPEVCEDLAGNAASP

The AC50 is the concentration at which the activity in the assay is half-maximal. On to `CC[C@H](NC(=O)c1cc(F)ccc1NS(=O)(=O)c1cccc2cccnc12)c1ccccc1`, for which the call in [1], in experiment [2], in [3], in [4], in experiment [7] and in experiment [8] was inactive. For the same compound, the result in [9], in experiment [10], in [11], in [12] and in experiment [13] was inactive. The AC50 is 13100 nM (active) in experiment [5] and 12.4 nM (active) in experiment [6].

On to `CN(C)c1ccc(C(=C2C=CC(=[N+](C)C)C=C2)c2ccc(N(C)C)cc2)cc1`, for which the outcome in experiment [1], in experiment [3] and in experiment [14] was inactive. In addition, the AC50 in [2] is 10300 nM (active); in experiment [4], 2420 nM (active); in [5] it was 16800 nM (active); in experiment [7] it was 815 nM (active); in [8] it was 2360 nM (active); in experiment [9], 798 nM (active). In addition, the AC50 was 660 nM (active) in [10], 344 nM (active) in [11], 5530 nM (active) in [12] and 9930 nM (active) in experiment [13].

With `COc1cccc([C@H](O)C2CCN(CCc3ccc(F)cc3)CC2)c1OC`, the compound was classed as inactive in experiment [1], in [2], in experiment [4], in experiment [6], in experiment [15] and in experiment [7]. For the same compound, the outcome in [8], in experiment [9], in experiment [10], in [11], in experiment [12] and in experiment [13] was inactive.

As to `O=C1c2ccccc2C(=O)N1CCc1noc(-c2ccc(CN3CCCCCC3)s2)n1`, the call in [1], in [2], in experiment [4], in experiment [5], in experiment [16] and in experiment [14] was inactive. Besides, the result in [7], in [8], in [9], in experiment [10], in [12] and in [13] was inactive. Further, the AC50 is 2720 nM (active) in experiment [6] and 26700 nM (active) in experiment [11].

These data come from PubChem BioAssay (EPA / NIEHS).
